Screening results from PubChem BioAssay.
Hits are enriched below; roughly 1.6% of the tested compounds scored in any of these assays.
gsp agonist – qHTS for Agonist of gsp, the Etiologic Mutation Responsible for Fibrous Dysplasia/McCune-Albright Syndrome: qHTS; Potency, µM (titrated, usually from 76.9 µM), for the others: at the top dose activation (cAMP increase), actives largely listed as activators; gsp mutant cells, cAMP HTRF, 30 min; AID 624287, 2012; 340,000 compounds, 0.13% hits; active means well fitted activation curve with a large enough effect; inconclusive means small, poorly fitted or top-dose-only effect, or another doubt; inactive means no such curve, though single readings can be large or run the other way; cell line not stated here;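 further: phosphodiesterase inhibitor Ro 20-1724 added with compounds to block cAMP breakdown; potency means the concentration at half of the fitted maximal effect; nearly all actives have a fitted effect of over 60% in size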
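Cells stably selected in G418 were plated at 2000/well, grown 16-24 hr, then given compounds in DMSO with the PDE inhibitor […] (300 uM solution added) for 30 min at 37C; cAMP was read by HTRF.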
pAkt inh – HTS Assay for Inhibitors of Akt Phophorylation: Primary Screen. AID 651550, 2012. Neuro2A IGF-stimulated pAkt S473 HTRF, 20 min; active compounds read low. activity change, % for hits at 50 µM. 360,000 compounds, 0.32% hits; in the data active means activity change below about -80%; inconclusive means mostly about -51% to -80%; further: on the % scale 0 is the no-effect control and ±100 the full control effect
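Neuro2A cells in DMEM with 0.5% FBS, overnight at 37 deg C, given compound at single 50 µM final, then IGF (6 nM final) for 20 min at 37 deg C. Lysed; phospho-Akt Ser473 by HTRF after 24 h, 665/615 ratio.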
gsp antagonist – qHTS for Antagonists of gsp, the Etiologic Mutation Responsible for Fibrous Dysplasia/McCune-Albright Syndrome: qHTS; Potency, µM (series often up to 76.9 µM), for inactives: at the highest dose activity change, negative = inhibition, most hits filed as inhibitors; 340,000 compounds, 0.4% hits; gsp-mutant cells, cAMP HTRF, 30 min; AID 624288, 2012; calls by dose curve; cell line not stated here;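 further: intracellular cAMP measured with PDE inhibitor Ro 20-1724 present during compound exposure; potency means the concentration at half of the fitted maximal effect; on the % scale 0 is the no-effect control and ±100 the full control effect; nearly all actives have a fitted effect of over 65% in size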
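G418-selected cells were plated in DMEM/10% FBS for 16-24 h at 37C, then treated with compounds plus the PDE inhibitor […] (300 uM solution added) for 30 min at 37C. Intracellular cAMP was measured by HTRF after 30 min lysis at room temperature.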
KCNH2 WT inh – qHTS for Inhibitors of KCHN2 3.1: Wildtype qHTS; AID 720551, 2013; Voltage-gated inwardly rectifying potassium channel KCNH2 (Homo sapiens), Q12809; activity change, % at 1.84 µM; 340,000 compounds, 0.37% hits; U2OS, BacMam KCNH2, thallium flux FluxOr; active compounds read low;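 active means maximum activity change below -70%; inconclusive means maximum activity change between -70% and -50%; inactive means maximum activity change above -50%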; further: on the % scale 0 is the no-effect control and ±100 the full control effect
Target sequence (Q12809 whole entry, looked up): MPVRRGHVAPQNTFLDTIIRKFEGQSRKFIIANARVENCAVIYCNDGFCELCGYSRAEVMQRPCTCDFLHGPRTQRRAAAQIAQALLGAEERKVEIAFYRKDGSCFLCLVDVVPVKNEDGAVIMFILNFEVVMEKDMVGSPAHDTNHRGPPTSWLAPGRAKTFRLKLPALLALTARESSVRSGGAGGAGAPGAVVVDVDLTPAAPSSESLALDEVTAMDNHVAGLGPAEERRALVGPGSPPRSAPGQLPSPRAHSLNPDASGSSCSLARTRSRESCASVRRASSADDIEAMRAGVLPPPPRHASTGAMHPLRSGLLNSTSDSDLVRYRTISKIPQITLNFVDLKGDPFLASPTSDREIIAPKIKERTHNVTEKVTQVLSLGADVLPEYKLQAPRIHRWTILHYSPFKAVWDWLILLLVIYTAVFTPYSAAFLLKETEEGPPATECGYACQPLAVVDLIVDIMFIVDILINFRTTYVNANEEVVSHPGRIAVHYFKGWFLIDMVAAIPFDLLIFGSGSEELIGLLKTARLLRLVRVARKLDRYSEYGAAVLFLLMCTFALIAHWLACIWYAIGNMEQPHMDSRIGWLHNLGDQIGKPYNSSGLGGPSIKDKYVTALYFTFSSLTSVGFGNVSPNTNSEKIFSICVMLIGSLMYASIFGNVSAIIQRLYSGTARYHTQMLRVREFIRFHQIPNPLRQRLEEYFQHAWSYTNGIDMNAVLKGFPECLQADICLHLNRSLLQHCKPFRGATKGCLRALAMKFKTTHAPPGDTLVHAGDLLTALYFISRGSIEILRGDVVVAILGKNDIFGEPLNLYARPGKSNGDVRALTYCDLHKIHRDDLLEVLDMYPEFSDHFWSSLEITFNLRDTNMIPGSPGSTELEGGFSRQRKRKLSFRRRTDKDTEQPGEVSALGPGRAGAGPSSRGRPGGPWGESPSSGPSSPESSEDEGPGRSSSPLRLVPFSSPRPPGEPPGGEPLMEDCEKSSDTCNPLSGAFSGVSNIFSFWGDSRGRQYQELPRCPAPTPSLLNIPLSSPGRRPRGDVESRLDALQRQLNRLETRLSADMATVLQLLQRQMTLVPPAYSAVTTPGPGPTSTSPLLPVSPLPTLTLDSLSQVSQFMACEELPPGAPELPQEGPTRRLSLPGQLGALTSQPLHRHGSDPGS
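U2OS cells were transduced with wild-type KCNH2 virus (2.03 x 10^8 / mL) for 4 h at room temperature, then cultured overnight at 37 C. Thallium flux was read with FluxOr dye. Rate constants were normalized to DMSO controls.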
KCNH2 3.1 block – qHTS for Inhibitors of KCHN2 3.1: Mutant qHTS. Potassium voltage-gated channel subfamily H member 2, brain isoform KCNH2 3.1 (human). U2OS KCNH2 3.1, thallium flux FluxOr; active compounds read low. activity change, % (tested at about 1.8 µM). 340,000 compounds, 0.95% hits. AID 720553, 2013;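 active means maximum activity change below -70%; inconclusive means maximum activity change from -70% to -50%; inactive means maximum activity change above -50%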;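 further: thallium influx rate constant from kinetic fluorescence after stimulation buffer; on the % scale 0 is the no-effect control and ±100 the full control effect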
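Virally transduced U2OS (3.1 isoform, 4 h infection in dark at RT) → overnight 37 C → FluxOr + Red40 in HBSS/HEPES, 45 min → stimulation buffer, 2 min kinetic read → rate constant vs DMSO controls.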
GRP78 ERSR act – qHTS for Inducers of the Endoplasmic Reticulum Stress Response (ERSR) in Human Glioma: qHTS; U87-MG GRP78 promoter luciferase reporter, 16 h; Potency, µM, for inactives: top-dose activation, actives largely listed as activators; 420,000 compounds, 0.02% hits; AID 602332, 2012; active means well fitted activation curve with a large enough effect; inconclusive means small, poorly fitted or top-dose-only effect; inactive means no such curve, though single readings can be large or run the other way; further: potency means the concentration at half of the fitted maximal effect; series mostly up to about 76 µM; % of control where 0% means no effect; nearly all actives have a fitted effect of over 35% in size
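Stably transfected U87-MG glioma cells carrying a GRP78-based luciferase sensor; 16 h compound incubation. Luminescence end-point read 10 min after Bright-Glo addition at room temperature.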
Numbers without * were called inactive; i = inactive; ? = inconclusive; nt = no result shown; [ ] = remark or other dose.

SMILES	gsp agonist	pAkt inh	gsp antagonist	KCNH2 WT inh	KCNH2 3.1 block	GRP78 ERSR act
CC(=O)c1ccc(N2CCN(CC(O)COC(c3ccccc3)c3ccccc3)CC2)cc1 (stereo not given)	?	i	-20%	5	-14	-6%
Cc1ccc2c(CN3CCN(S(=O)(=O)/C=C/c4ccccc4)CC3)cc(=O)oc2c1	?	i	0%	-32	-89*	-2%
CCN(CC)CCCNC(=O)c1cn(CC)c2ccc(S(=O)(=O)N(C)C3CCCCC3)cc2c1=O	?	i	3%	10	-7	4%
O=C(NC1CC1)[C@@H]1C[C@H](Sc2nc3ccccc3[nH]2)CN1CC1CCCCC1	nt	nt	nt	nt	nt	-4%
CC(=O)c1ccc([N+](C)(C)C)cc1	nt	nt	nt	nt	nt	-1%
OC1CCCN(CC(O)COc2ccc(-c3ccccc3)cc2)C1 (stereo not given)	-1%	i	9%	19	-72*	1%
COc1ccccc1C(=O)N1CCCC(c2nc(SCCN3CCOCC3)ncc2C)C1 (stereo not given)	nt	nt	nt	nt	nt	-6%
COc1ccc(Nc2cnn(-c3nc4ccccc4s3)c(=O)c2Cl)cc1	22%	i	?	-6	-11	-10%
Cc1cccc2c(N3CCCC3)nc(CNS(=O)(=O)c3ccc4ccccc4c3)nc12	nt	nt	nt	nt	nt	-6%
Cn1cc(/C=C/c2ccc3ccccc3n2)c2ccccc21	nt	nt	nt	nt	nt	4%
O=C(NN=C1CCCC1)c1ccc(O)cc1	-7%	i	7%	-11	-4	1%
COCCN1Cc2cccc(C(=O)Nc3cccc(-c4nc5ccccc5[nH]4)c3)c2C1=O	10%[15.4 µM]	i	1%	26	-73*	11%
COCCCNC(=O)c1cnn(-c2ncc3c(n2)-c2ccccc2CCC3)c1C	nt	nt	nt	nt	nt	2%
CC1(C(=O)O)CCC2(C)CCC3(C)C(=CC(=O)[C@@H]4C5(C)CC[C@H](O[C@H]6O[C@H](C(=O)O)C(O)C(O)[C@H]6O[C@@H]6O[C@H](C(=O)O)C(O)C(O)C6O)C(C)(C)[C@@H]5CCC43C)[C@@H]2C1 (stereo not given in full)	nt	nt	nt	nt	nt	0%
Cc1cc(NC(=O)c2ccc(Cl)cc2)n(CCOC(=O)c2ccc(Cl)cc2)n1	-23%	i	1%	-98*	1	-1%
Cc1cnn(C(=S)NCC2CCCO2)c1 (stereo not given)	4%	-103%*	7%	-18	-24	-1%
CCOc1ccc2nc(Cl)c(C3CC(c4ccco4)=NN3S(=O)(=O)c3ccccc3)cc2c1 (stereo not given)	-22%	i	0%	-32	-71*	2%
COc1ccc(NC(=O)CN2CCN(CC(=O)Nc3ccccc3Cl)CC2)cc1	7%	i	-2%	-21	-85*	4%
CCOC(=O)C1(CCCc2ccccc2)CCN(Cc2cnc(C)s2)CC1	-1%[15.4 µM]	i	nt	-91*	-23	-4%
COc1cccc(-c2nc3cc4c(cc3cc2CN(C(=O)c2cccs2)C2CC2)CCC4)c1OC	nt	nt	nt	nt	nt	0%
CCCCCCC(=O)NN1CCN(C)CC1	-18%	i	10%	-257*	13	-1%
CC(C)(C)n1ncc2c(=O)n(Cc3cc(F)c(F)cc3Cl)cnc21	nt	nt	nt	nt	nt	-4%
COc1cc(CNC(=O)c2cnn(-c3ncc4c(n3)-c3ccccc3CC4)c2C)cc(OC)c1OC	nt	nt	nt	nt	nt	4%
CC(=O)Nc1ccc(NC(=O)C/C(C)=N/NC(=O)C(=O)Nc2ccc(C)c(Cl)c2)cc1	5%	i	6%	-1	-84*	-4%
Cc1ccc(CN2CCc3nnc(C(NC(=O)c4ccoc4)C(C)C)n3CC2)cc1C (stereo not given)	nt	nt	nt	nt	nt	0%
